Results: PubChem BioAssay

Experiment: small-molecule binders of probe aNOTCH2, primary screen, biochemical, small-molecule microarray, 635/667 nm fluorescence (AID 1121);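 note: score merges feature fluorescence read at 667 nm with its signal to noise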
Conditions: higher = more signal

Structure (SMILES)	composite z-score
CON=C(C)CCN1CCCCc2nc(C)c(C)cc21	0.0207
CCOC(=O)[C@H](Cc1ccccc1)NC(=O)CCC1CC(OC(=O)NCc2cccc3ccccc23)CC2(CCCC(COC(=O)NCC3CCCCC3)O2)O1 (stereo partly specified)	-0.123
CO[C@H]1COC(=O)CCC[C@H](C)[C@@H](OC)COC(=O)CC=C[C@@H]1C	-0.0766
C[C@H]1C=CCC(=O)OC[C@H](C)C(=O)N2CCC[C@H]2C(=O)OC1	-0.115
CC(=O)OC[C@H]1O[C@H](CCON=C(C)C)C=C[C@@H]1OC(C)=O	-0.0651
CC(C)[C@@H](OCc1ccccc1)[C@H](C)C=NO[C@@H](C)c1cn([C@H](CO)Cc2ccccc2)nn1	-0.146
O=C1C2=CC[C@H]3C(=O)N(C4CCCCC4)C(=O)[C@H]3[C@H]2[C@H](O)[C@@H]2O[C@H]12	-0.149
CC(C)(C)N1C(=O)[C@H]2[C@H]3[C@H](O)[C@H](O)CC(=NNC(=O)OCc4ccccc4)[C@H]3CC[C@H]2C1=O	-0.075
CC(C)(C)N1C(=O)[C@H]2[C@H]3[C@H](O)[C@H](O)CC(=NNC(=O)OCc4ccccc4)[C@@H]3CC[C@H]2C1=O	-0.0515
O=C1C2=CC[C@H]3C(=O)N(C[C@@H]4CCCO4)C(=O)[C@H]3[C@H]2[C@H](O)[C@@H]2O[C@H]12	-0.0928
CO[C@@H]1C=CCC(=O)N[C@@H](C)C(=O)OC[C@@H](NS(=O)(=O)c2ccc(C)cc2)[C@H](C)C=CCC(=O)OC[C@H]1C	-0.242
C[C@@H]1CC[C@@H](C(=O)O)N[C@H]1c1cccc(N2CCOCC2)c1	-0.126
CO[C@@H]1COC(=O)[C@@H]2CCCN2C(=O)[C@@H](C)COC(=O)CCC[C@H]1C	-0.16
O=C1[C@H]2[C@H]3[C@H](O)[C@H](O)CC(=NOC[C@@H](O)COCc4ccco4)[C@@H]3CC[C@H]2C(=O)N1C1CCCCC1	-0.251
CC(CCC(=O)OC[C@H]1O[C@H](C#Cc2ccccc2)C=C[C@@H]1Oc1ccc(C)cc1)=NO[C@H](C)c1cn([C@@H]2COC[C@H]2O)nn1	-0.125
C[C@H]1CC[C@H]2C(=O)N[C@H](Cc3ccccc3)C(=O)N2[C@@H]1c1ccccc1	-0.0811
CC(=O)OC[C@H]1O[C@H](CC=NO[C@H](C)c2cn([C@@H]3COC[C@H]3O)nn2)C=C[C@@H]1OC(C)=O	-0.153
O=C1CCCC=C1C(O)COCc1ccccc1 (stereo unspecified)	-0.157

Structure (SMILES)	composite z-score
COc1ccc(COC(=O)NN=C2C[C@@H](O)[C@@H](O)[C@@H]3[C@@H]4C(=O)N(C5CCCCC5)C(=O)[C@@H]4CC[C@@H]23)cc1	-0.0256
COC(=O)CC=C[C@@H](C)[C@@H](C=NOC[C@@H](O)COCc1ccco1)OC	-0.14
O=C1[C@H]2[C@H]3[C@H](O)[C@H](O)CC(=NO[C@@H]4O[C@H](CO)[C@@H](O)[C@H](O)[C@H]4O)[C@@H]3CC[C@H]2C(=O)N1C[C@@H]1CCCO1	-0.131
O=C1[C@H]2[C@H]3[C@H](O)[C@H](O)CC(=NOC[C@@H](O)COCc4ccco4)[C@@H]3CC[C@H]2C(=O)N1Cc1ccccc1	-0.102
CCOC(=O)[C@H](Cc1ccccc1)NC(=O)CCC1CC(OC(=O)NCCc2ccc(F)cc2)CC2(CCCC(COC(=O)NCc3cccc(C(F)(F)F)c3)O2)O1 (stereo partly specified)	-0.192
O=C1C=C[C@@H](O)[C@@H]2[C@@H]3C(=O)N(C4CCCCC4)C(=O)[C@@H]3CC[C@@H]12	-0.126
CCN1C(=O)[C@H]2[C@@H]3C(=CC[C@H]2C1=O)C(=O)[C@H]1O[C@H]1[C@H]3O	-0.0531
CCOC(=O)[C@H](Cc1ccccc1)NC(=O)CCC1CC(OC(=O)NCc2ccc3c(c2)OCO3)CC2(CCCC(COC(=O)NCCOc3ccccc3)O2)O1 (stereo partly specified)	-0.034
CCN1C(=O)[C@H]2[C@H]3[C@H](O)[C@H](O)CC(=NO[C@H](C)c4cn([C@H](CO)Cc5ccccc5)nn4)[C@@H]3CC[C@H]2C1=O	-0.135
COC(OC)[C@@H](C)[C@H](OC)[C@@H](C)[C@H](OC)c1ccccc1	-0.15
CO[C@@H]1COC(=O)[C@H](CCSC)NC(=O)CC=C[C@@H](C)COC(=O)[C@@H]2CCCN2C(=O)CC=C[C@H]1C	-0.199
CC(C)=NO[C@H](C)c1cn([C@@H]2COC[C@H]2O)nn1	-0.147
CC(C)=NOC(C)CN1CCCc2nc(C)c(C)cc21 (stereo unspecified)	0.0037
CC#CCOCCC=C1c2ccccc2[C@@H](OC)[C@@H]1C	-0.101
O=C1[C@H]2[C@H]3[C@H](O)[C@H](O)CC(=NO[C@@H]4O[C@H](CO)[C@@H](O)[C@H](O)[C@H]4O)[C@H]3CC[C@H]2C(=O)N1C[C@@H]1CCCO1	-0.0101
O=C1C[C@H](c2ccccc2)[C@H](c2ccc(Br)cc2)O1	-0.117
CO[C@H]1COC(=O)CC=C[C@@H](C)COC(=O)[C@H]2CCCN2C(=O)CC=C[C@H]1C	-0.166
O=C(NN=C1C[C@@H](O)[C@@H](O)[C@@H]2[C@@H]3C(=O)N(Cc4ccccc4)C(=O)[C@@H]3CC[C@H]12)OCc1ccccc1	-0.17
